# Results from PubChem BioAssay.
# For some of these results: Measured potencies and affinities stand elsewhere. Active and inactive are the calls of the source.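 Rule for the calls, unless noted: active = dose-response curve with midpoint inside the tested range, moderate steepness, significant amplitude and little compound fluorescence or bead-attachment interference; inactive = the rest.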
# What was measured:
# [1] = molecular target: Cell division control protein 42 homolog (Homo sapiens) (UniProt P60953); test: activated mutant Cdc42 GTP-binding inhibitors, dose response, biochemical, multiplex bead flow cytometry, Bodipy-FL-GTP (AID 1333;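 active = fitted half-maximal concentration within the tested dose range, moderate curve steepness, a statistically real signal drop, and little compound fluorescence or tag-binding interference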)
# Cell division control protein 42 homolog (Homo sapiens), sequence (P60953 whole entry, looked up): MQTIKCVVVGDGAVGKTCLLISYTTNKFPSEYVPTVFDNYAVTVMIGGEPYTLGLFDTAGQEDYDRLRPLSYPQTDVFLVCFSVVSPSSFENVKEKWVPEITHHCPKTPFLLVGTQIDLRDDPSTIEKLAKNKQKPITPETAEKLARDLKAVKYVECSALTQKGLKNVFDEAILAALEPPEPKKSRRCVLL
# [2] = molecular target: Cell division control protein 42 homolog (Homo sapiens) (UniProt P60953); test: wildtype Cdc42 GTP-binding inhibitors, dose response, biochemical, multiplex bead flow cytometry, Bodipy-FL-GTP (AID 1334;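 active = fitted half-maximal concentration within the tested range, moderate curve steepness, significant signal drop, and little compound fluorescence or bead-linkage interference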); details: bead-based flow cytometry, Bodipy-FL-GTP binding to GST-Cdc42; at 100 µM (top of the series) unless noted
# [3] = molecular target: GTPase HRas (Homo sapiens) (UniProt P01112); test: inhibitors of GTP binding to wildtype Ras, dose response, biochemical, multiplex bead flow cytometry (AID 1335;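 active = fitted half-maximal concentration within 10 nM to 100 µM, steepness 0.5 to 2, significant signal drop, low assay interference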); details: bead-based flow cytometry, Bodipy-GTP binding to GST-Ras; at 100 µM (top of the series) unless noted
# GTPase HRas (Homo sapiens), sequence (P01112 whole entry, looked up): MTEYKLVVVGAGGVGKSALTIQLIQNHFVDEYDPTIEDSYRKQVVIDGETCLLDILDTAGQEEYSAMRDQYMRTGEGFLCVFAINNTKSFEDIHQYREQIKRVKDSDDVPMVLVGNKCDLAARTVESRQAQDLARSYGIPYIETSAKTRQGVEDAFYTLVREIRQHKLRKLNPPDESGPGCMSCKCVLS
# [4] = tested on: Ras-related protein Rab-7a (dog), GTP binding; test: Rab7 GTP binding inhibitors, potency, dose response, biochemical, wildtype, multiplex bead flow cytometry (AID 1336; call rule not given here)
# [5] = molecular target: Ras-related C3 botulinum toxin substrate 1 (Homo sapiens) (UniProt P63000); test: wildtype Rac1 GTP binding inhibitors, dose response, biochemical, multiplex bead flow cytometry (AID 1340;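 active = dose curve with midpoint inside tested range, moderate steepness, plateau gap beyond fit error, low compound glow and bead-link interference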); details: GST-Rac1 beads, Bodipy-FL-GTP binding; at 100 µM (top of the series) unless noted
# [6] = molecular target: GTPase HRas (Homo sapiens) (UniProt P01112); test: activated Ras mutant GTP binding inhibitors, dose response, biochemical, multiplex bead flow cytometry (AID 1341);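 note: GST-tagged constitutively activated Ras mutant immobilized on beads and multiplexed with other GTPases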
# [7] = RPL19A-GFP modulators, yeast TOR pathway, confirmation, cell-based, S. cerevisiae, flow cytometry, cherry picks, mother/daughter gates (AID 2270;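 active = GFP response below 50% of the DMSO control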); details: S. cerevisiae RPL19A-GFP strain, 3 h, at 10 µM, stronger effect = lower value, 100 = same GFP as DMSO wells
# [8] = LAP4-GFP expression modulators in yeast, confirmation, cell-based, cherry picks, flow cytometry, mother/daughter gates (AID 2271;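 active = GFP response above 150% of the DMSO control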;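 note: ratio of sample to DMSO plate mean so 100% equals DMSO level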); details: S. cerevisiae LAP4-GFP strain, 3 h, at 10 µM, stronger effect = higher value, 100 means same as DMSO control
# [9] = modulators of MEP2-GFP levels in yeast, confirmation, S. cerevisiae, flow cytometry GFP, cherry picks (AID 2272;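 active = GFP response above 150% of the DMSO control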;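 note: ratio of well signal to plate DMSO mean so 100% equals DMSO level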); details: S. cerevisiae MEP2-GFP strain, 3 h, at 10 µM, stronger effect = higher value
# [10] = AGP1-GFP expression modulators, hit retest, confirmation, cell-based, flow cytometry, S. cerevisiae, cherry picks (AID 2273;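 active = GFP response above 150% of the DMSO level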;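 note: median GFP channel fluorescence over the whole cell population gate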); details: S. cerevisiae AGP1-GFP strain, 3 h, at 10 µM
# [11] = modulators of CIT2-GFP expression in yeast, confirmation, S. cerevisiae, GFP fusion, cherry picks, mother/daughter gates (AID 2274;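 active = GFP response above 150% of the DMSO level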); details: S. cerevisiae CIT2-GFP strain, flow cytometry, 3 h, at 10 µM, stronger effect = higher value
# [12] = measured here: daughter cell gate
# [13] = measured here: mother cell gate
smiles,measurement,setting,value
COc1cccc2sc(Nc3nc(-c4ccccn4)cs3)nc12,outcome,[1],inactive
same,"fluorescence, percent of control (lower = inhibition)",[2],34.8%
same,"GTP binding, percent of control",[3],80.4%
same,outcome,[4],inactive
same,"GTP binding signal, raw median fluorescence (lower = inhibition) (MCF (arbitrary fluorescence units))",[5],194
same,outcome,[6],inactive
same,GFP response vs DMSO,[7],107% (inactive)
same,GFP response vs DMSO,[7]; [12],99.5%
same,GFP response vs DMSO,[7]; [13],96.6%
same,GFP response relative to DMSO,[8],254% (active)
same,GFP response relative to DMSO,[8]; measured here: daughter cell gate response,201%
same,GFP response relative to DMSO,[8]; measured here: mother cell gate response,240%
same,GFP response vs DMSO,[9],124% (inactive)
same,"GFP response, % of DMSO",[10],104% (inactive)
same,"GFP response, % of DMSO",[11],96.5% (inactive)
same,"GFP response, % of DMSO",[11]; [12],99.7%
same,"GFP response, % of DMSO",[11]; [13],88%
COc1ccc(C(=O)O)c(OCc2ccccc2Br)c1,outcome,[1],inactive
same,"fluorescence, percent of control (lower = inhibition)",[2],59.6%
same,"GTP binding, percent of control",[3],171%
same,outcome,[4],inactive
same,"GTP binding signal, raw median fluorescence (lower = inhibition) (MCF (arbitrary fluorescence units))",[5],56.1
same,outcome,[6],inactive
Cc1cccc(-n2nc(CC#N)c(C#N)c2N)c1,outcome,[1],inactive
same,"fluorescence, percent of control (lower = inhibition)",[2],33.5%
same,"GTP binding, percent of control",[3],74.8%
same,outcome,[4],inactive
same,outcome,[6],inactive
O=C(Nc1ccccc1)C1=C(c2ccccc2)S(=O)(=O)CCS1(=O)=O,"fluorescence, percent of control (lower = inhibition)",[2],21.5%
same,"GTP binding, percent of control",[3],72.8%
same,outcome,[4],inactive
same,"GTP binding signal, raw median fluorescence (lower = inhibition) (MCF (arbitrary fluorescence units))",[5],217
same,outcome,[6],inactive
O=C(COc1ncnc2cc([N+](=O)[O-])ccc12)NCCc1ccc(Cl)cc1,outcome,[1],inactive
same,"fluorescence, percent of control (lower = inhibition)",[2],36.6%
same,"GTP binding, percent of control",[3],78.8%
same,outcome,[4],inactive
same,outcome,[6],inactive
S=C(Nc1ccc(Oc2ccccc2)cc1)NC1CCCCC1,outcome,[1],inactive
same,"GTP binding, percent of control",[3],62.2%
same,outcome,[4],inactive
same,"GTP binding signal, raw median fluorescence (lower = inhibition) (MCF (arbitrary fluorescence units))",[5],205
same,outcome,[6],inactive
Cc1sc2nc3ccc(NCc4ccco4)nn3c(=O)c2c1C,outcome,[1],inactive
same,"GTP binding, percent of control",[3],57.4%
same,outcome,[4],inactive
same,outcome,[6],inactive
O=C1/C(=C\c2cccnc2)Sc2ccccc21,outcome,[1],inactive
same,"fluorescence, percent of control (lower = inhibition)",[2],29.1%
same,"GTP binding, percent of control",[3],62.4%
same,outcome,[4],inactive
same,outcome,[6],inactive
